Assay results reported in PubChem BioAssay (NCATS).
Several values for one entry are separate records, joined by “and”; a condition that tells them apart may be missing. Equal entries are not always repeated. Unmarked numbers belong to inactive results. Inconclusive results are not listed. A call without a number means that no potency is given here. Activity calls are given as the source filed them. Unless noted, the call rests on the fitted dose curve; in most records, active means well fitted curve in the direction sought with a large enough effect; inconclusive means small, poorly fitted or top-dose-only effect, or another doubt; inactive means no such curve, though single readings can be large; an effect the other way counts as inactive or inconclusive.

Tests used:
[1] = qHTS for Inhibitors of Plasmodium falciparum (DD2) proliferation (AID 504314);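 further: parasite DNA measured by SYBR Green fluorescence after red cell lysis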
Method in brief: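 Quantitative HTS growth inhibition: SYBR Green I binding to parasite DNA after 72 h drug exposure of infected erythrocytes (0.3% parasitemia, 2.5% hematocrit). Signals normalized per plate to inhibitor and vehicle wells.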

[2] = qHTS for Inhibitors of Plasmodium falciparum (GB4) proliferation (AID 504315); further: nearly all actives have a fitted effect of over 50% in size
Method in brief: (§1)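 Erythrocytes infected with P. falciparum line (0.3% parasitemia, 2.5% hematocrit final) incubated with compounds 72 h at 37 °C, 5% CO2; SYBR Green lysis buffer added, fluorescence read next day. Normalized to 0.29 uM artemisinin and DMSO.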

[3] = qHTS for Inhibitors of Plasmodium falciparum (HB3) proliferation (AID 504318); further: nearly all actives have a fitted effect of over 60% in size
Method in brief: as §1

[4] = qHTS for Inhibitors of Plasmodium falciparum (CP250) proliferation (AID 504320)
Method in brief: as §1

[5] = target: Atrial natriuretic peptide receptor 1 (Homo sapiens) (UniProt P16066); assay: Natriuretic polypeptide receptor (hNpr1) antagonism - Pilot CMLD screen (AID 1347052; calls by dose curve;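 further: HEK293 cells with hNpr1 stimulated by hNppA peptide at 0.1 nM; cGMP level read as GloSensor luciferase luminescence after agonist stimulation; series mostly up to about 9.2 µM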)
Sequence of Atrial natriuretic peptide receptor 1 (Homo sapiens) (P16066 whole entry, looked up): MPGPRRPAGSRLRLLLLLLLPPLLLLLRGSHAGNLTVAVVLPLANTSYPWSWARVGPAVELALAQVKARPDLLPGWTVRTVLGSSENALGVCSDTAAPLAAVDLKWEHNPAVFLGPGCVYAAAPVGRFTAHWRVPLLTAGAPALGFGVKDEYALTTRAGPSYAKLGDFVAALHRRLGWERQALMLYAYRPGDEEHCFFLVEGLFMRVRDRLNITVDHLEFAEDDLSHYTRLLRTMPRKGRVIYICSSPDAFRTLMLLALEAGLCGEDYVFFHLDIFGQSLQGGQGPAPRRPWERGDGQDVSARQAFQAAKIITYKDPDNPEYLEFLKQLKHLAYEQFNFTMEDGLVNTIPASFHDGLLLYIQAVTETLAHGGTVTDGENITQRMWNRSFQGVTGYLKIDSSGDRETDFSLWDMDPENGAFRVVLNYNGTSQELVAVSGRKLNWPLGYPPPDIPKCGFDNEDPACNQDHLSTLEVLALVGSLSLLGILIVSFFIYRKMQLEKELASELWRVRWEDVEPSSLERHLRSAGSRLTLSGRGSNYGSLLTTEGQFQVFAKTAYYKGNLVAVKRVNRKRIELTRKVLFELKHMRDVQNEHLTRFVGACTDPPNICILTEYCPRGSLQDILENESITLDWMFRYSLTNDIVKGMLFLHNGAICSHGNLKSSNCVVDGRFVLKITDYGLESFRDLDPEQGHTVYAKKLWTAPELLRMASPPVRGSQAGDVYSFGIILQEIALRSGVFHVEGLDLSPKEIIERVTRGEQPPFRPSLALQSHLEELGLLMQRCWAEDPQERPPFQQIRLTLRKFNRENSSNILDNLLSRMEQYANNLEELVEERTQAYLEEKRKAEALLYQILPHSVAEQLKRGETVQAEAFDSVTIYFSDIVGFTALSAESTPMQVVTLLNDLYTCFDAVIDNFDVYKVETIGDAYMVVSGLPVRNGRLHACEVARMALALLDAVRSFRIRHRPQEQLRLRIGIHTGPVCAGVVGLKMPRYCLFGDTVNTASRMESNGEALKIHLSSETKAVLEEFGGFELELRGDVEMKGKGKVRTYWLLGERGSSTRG

[6] = target: Cytochrome P450 2C9 (Homo sapiens) (UniProt P11712); assay: qHTS Assay for Inhibitors and Substrates of Cytochrome P450 2C9 (AID 883); further: nearly all actives have a fitted effect of over 60% in size
Sequence of Cytochrome P450 2C9 (Homo sapiens) (P11712 whole entry, looked up): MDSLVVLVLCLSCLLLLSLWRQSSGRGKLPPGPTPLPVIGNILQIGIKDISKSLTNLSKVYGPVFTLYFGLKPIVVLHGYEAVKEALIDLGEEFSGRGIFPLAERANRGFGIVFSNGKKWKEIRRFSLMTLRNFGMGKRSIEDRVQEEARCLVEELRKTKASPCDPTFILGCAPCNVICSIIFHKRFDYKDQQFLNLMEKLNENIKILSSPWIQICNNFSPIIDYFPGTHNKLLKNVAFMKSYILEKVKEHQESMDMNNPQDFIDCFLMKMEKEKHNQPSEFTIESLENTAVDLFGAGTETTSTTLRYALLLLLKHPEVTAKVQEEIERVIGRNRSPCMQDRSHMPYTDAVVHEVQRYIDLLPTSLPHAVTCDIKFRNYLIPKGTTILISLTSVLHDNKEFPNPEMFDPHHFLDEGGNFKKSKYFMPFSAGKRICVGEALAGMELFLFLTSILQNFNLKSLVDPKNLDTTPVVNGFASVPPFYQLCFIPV
Method in brief: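 Human CYP2C9 (10nM) hydroxylated Luciferin-H (100uM, at its KM) to luciferin in 25mM KPO4. Compound was preincubated 10 min at 37C, then NADPH regeneration started a 60 min reaction at 37C. Luminescence was read after detection reagent, normalized to 57uM sulphaphenazole.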

[7] = target: Cytochrome P450 3A4 (Homo sapiens) (UniProt P08684); assay: qHTS Assay for Activators of Cytochrome P450 3A4 (AID 885); further: nearly all actives have a fitted effect of over 65% in size
Sequence of Cytochrome P450 3A4 (Homo sapiens) (P08684 whole entry, looked up): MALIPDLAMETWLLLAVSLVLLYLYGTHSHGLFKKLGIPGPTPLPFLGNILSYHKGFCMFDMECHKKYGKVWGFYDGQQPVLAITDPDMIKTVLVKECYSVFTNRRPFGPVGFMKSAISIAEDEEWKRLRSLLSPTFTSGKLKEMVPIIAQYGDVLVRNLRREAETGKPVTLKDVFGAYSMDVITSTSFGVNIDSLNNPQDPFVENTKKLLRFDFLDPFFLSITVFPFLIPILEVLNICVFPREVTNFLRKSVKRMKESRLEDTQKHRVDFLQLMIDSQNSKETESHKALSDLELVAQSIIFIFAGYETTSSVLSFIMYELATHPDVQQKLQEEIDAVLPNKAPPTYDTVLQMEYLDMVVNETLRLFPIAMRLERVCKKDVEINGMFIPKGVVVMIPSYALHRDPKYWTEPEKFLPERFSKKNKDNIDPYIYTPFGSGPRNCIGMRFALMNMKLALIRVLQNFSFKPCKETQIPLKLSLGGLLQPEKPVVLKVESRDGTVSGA
Method in brief: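 Steps: enzyme/substrate mix dispensed; compound added, 10 min RT; NADPH regeneration solution added, 60 min RT; luciferin detection buffer stops reaction; 20 min later luminescence measured.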

[8] = target: Cytochrome P450 2C19 (Homo sapiens) (UniProt P33261); assay: qHTS Assay for Inhibitors and Substrates of Cytochrome P450 2C19 (AID 899); further: potency means the concentration at half of the fitted maximal effect; nearly all actives have a fitted effect of over 60% in size
Sequence of Cytochrome P450 2C19 (Homo sapiens) (P33261 whole entry, looked up): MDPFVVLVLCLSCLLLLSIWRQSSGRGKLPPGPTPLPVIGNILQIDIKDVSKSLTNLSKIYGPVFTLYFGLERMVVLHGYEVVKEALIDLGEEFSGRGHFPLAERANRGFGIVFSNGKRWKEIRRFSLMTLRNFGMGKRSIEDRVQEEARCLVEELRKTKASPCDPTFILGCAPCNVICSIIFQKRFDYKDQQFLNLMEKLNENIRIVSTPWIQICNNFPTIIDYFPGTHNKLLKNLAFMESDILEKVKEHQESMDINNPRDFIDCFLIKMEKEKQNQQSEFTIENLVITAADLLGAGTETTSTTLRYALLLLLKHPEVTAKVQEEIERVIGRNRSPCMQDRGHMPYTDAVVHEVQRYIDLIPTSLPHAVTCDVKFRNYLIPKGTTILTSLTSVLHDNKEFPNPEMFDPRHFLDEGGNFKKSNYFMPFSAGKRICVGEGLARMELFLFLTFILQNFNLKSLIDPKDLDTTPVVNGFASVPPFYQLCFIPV
Method in brief: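 Human CYP2C19 (5nM) with Luciferin-H EGE at 10uM (its KM) in 50mM KPO4 was preincubated with compound for 10 min at 37C. NADPH regeneration started a 60 min 37C reaction. Luciferin was read by luminescence, normalized to 57uM ketoconazole.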

CC(=O)OC[C@H]1O[C@H](CCON=C[C@@H](C)[C@H](OCc2ccccc2)C(C)C)C=C[C@@H]1OC(C)=O
Potency [1]: inactive | Potency [2]: inactive | Potency [3]: inactive | Potency [4]: inactive | Potency [5]: inactive

COCC=CC1=CC2=CC(=O)C(C)(OC(=O)c3cnc4ccccc4n3)C(=O)C2=CN1CC(C)C (stereo not given)
Potency [1]: inactive | Potency [2]: inactive | Potency [3]: inactive | Potency [4]: inactive | Potency [5]: inactive

CCN1C(=NCCc2ccc(Br)cc2)NC(c2ccccc2)C(C(=O)OC)=C1C (stereo not given)
Potency [1]: inactive | Potency [2]: inactive | Potency [3]: inactive | Potency [4]: inactive | Potency [5]: inactive

COc1ccc2c(c1)O[C@H](c1ccc3c(c1)OCO3)[C@@H](OC(=O)NCc1ccc3c(c1)OCO3)C2=O
Potency [1]: inactive | Potency [2]: inactive | Potency [3]: inactive | Potency [4]: inactive | Potency [5]: inactive

C=CC[C@@H]1C=C[C@H](ON=C[C@@H](N[S+](=O)([O-])c2ccc(C)cc2)[C@H](C)C=CCC(=O)OC)[C@H](CO)O1
Potency [1]: inactive | Potency [2]: inactive | Potency [3]: inactive | Potency [4]: inactive | Potency [5]: inactive

CC(=O)OC[C@H]1O[C@H](CC=NO[C@@H](C)CN2CCCc3nc(C)c(C)cc32)C=C[C@@H]1OC(C)=O
Potency [1]: inactive | Potency [2]: inactive | Potency [3]: inactive | Potency [4]: inactive | Potency [5]: inactive

CCCCCCCc1cc2ccccc2c2c(C(=O)OC)cc(C(=O)OC)n12
Potency [1]: inactive | Potency [2]: inactive | Potency [3]: inactive | Potency [4]: inactive | Potency [5]: inactive

CCCCC1=CC2=C(c3ccco3)C(=O)C(C)(OC(=O)c3ccc(OC)cc3)C(=O)C2=CN1CCCOC(C)C (stereo not given)
Potency [1]: inactive | Potency [2]: inactive | Potency [3]: inactive | Potency [4]: inactive | Potency [5]: inactive

CCC(=O)C[C@@H](NC(=O)OC)c1ccc(F)cc1
Potency [1]: inactive | Potency [2]: inactive | Potency [3]: inactive | Potency [4]: inactive | Potency [5]: inactive

C=C(Br)CO[C@@H]1C=C[C@@H](c2ccccc2)O[C@@H]1COC
Potency [1]: inactive | Potency [2]: inactive | Potency [3]: inactive | Potency [4]: inactive | Potency [5]: inactive

C#CCCCON=C1C[C@@H](O)[C@H](O)[C@H]2[C@@H]3C(=O)N(C4CCCCC4)C(=O)[C@@H]3CC[C@@H]12
Potency [1]: inactive | Potency [2]: inactive | Potency [3]: inactive | Potency [4]: inactive | Potency [5]: inactive

CCOC(=O)NN=C1C[C@@H](O)[C@@H](O)[C@@H]2[C@H]3C(=O)N(C4CCCCC4)C(=O)[C@@H]3CC[C@H]12
Potency [1]: inactive | Potency [2]: inactive | Potency [3]: inactive | Potency [4]: inactive | Potency [5]: inactive

CCOC(=O)N1C2=NC(C(=O)OC)=C(C(=O)OC)[C@@H]3N(Cc4ccccc4)c4ccccc4[C@]23C[C@H]1C(=O)OC
activity, negative = inhibition [1]: -1.2% [at 1.12 µM] | Potency [2]: inactive | Potency [3]: inactive | Potency [4]: inactive | Potency [5]: inactive

COc1ccc(C(=O)CC(=O)c2c(O)cc(OC)cc2OC)cc1
activity change, negative = inhibition [6]: -6.49% [at 11.4 µM] | activity change, positive = activation [7]: -41.2% [at 11.4 µM] | Potency [8]: 398 nM (active)

CON(C)C(=O)c1nnc2c3ccccc3n(S(=O)(=O)c3ccc(C)cc3)c2n1
activity change, positive = activation [7]: -39.7% [at 11.4 µM] and -50.5% [at 11.4 µM]

Cc1cc2c(c(=O)o1)[C@H]1O[C@](c3ccsc3)(Cc3c1ccc1ccccc31)O2
Potency [1]: inactive | Potency [2]: inactive | Potency [4]: inactive | Potency [5]: inactive

COC(=O)CC=C1c2ccccc2C[C@H](OC)[C@@H]1C
Potency [1]: inactive | Potency [2]: inactive | Potency [4]: inactive | Potency [5]: inactive

COC(=O)C1=C(C(=O)OC)[C@@H]2N(C)c3ccccc3[C@@]23CCC(=O)N(Cc2ccc(OC)cc2)C3=N1
Potency [1]: inactive | Potency [2]: inactive | Potency [4]: inactive | Potency [5]: inactive

COc1ccc(O[C@H]2C=C[C@@H](c3ccccc3)O[C@H]2CON=C[C@@H](C)[C@H](OCc2ccccc2)C(C)C)cc1
Potency [1]: inactive | Potency [2]: inactive | Potency [4]: inactive | Potency [5]: inactive

C[C@H]1Cc2c(COc3ccccc3)nc3c(c2CO1)CN(C(=O)NCc1ccco1)CC3
activity, negative = inhibition [1]: -0.216% [at 1.12 µM] | Potency [2]: inactive | Potency [4]: inactive | Potency [5]: inactive

O[C@H](CC#CCOc1ccccc1)COCc1ccccc1
Potency [1]: inactive | Potency [2]: inactive | Potency [4]: inactive | Potency [5]: inactive

COC1=C[C@H](C(=O)N2CCCC2)[C@H](C)[C@@H](c2ccccc2)CC1=O
Potency [1]: inactive | Potency [2]: inactive | Potency [4]: inactive | Potency [5]: inactive

COC(=O)C1=C(C(=O)OC)[C@@H]2Nc3ccccc3[C@@]23C[C@@H](C(=O)OC)N(C(=O)N2CCNC2=O)C3=N1
Potency [1]: inactive | Potency [2]: inactive | Potency [4]: inactive | Potency [5]: inactive

C#CCCCON=C1C[C@@H](O)[C@H](O)[C@H]2[C@@H]3C(=O)N(Cc4ccc5c(c4)OCO5)C(=O)[C@@H]3CC[C@H]12
Potency [1]: inactive | Potency [2]: inactive | Potency [4]: inactive | Potency [5]: inactive
